Screens (PubChem)
FLuc inh-1: Photinus pyralis luciferase inhibition; P08659; Potency, µM (series often up to 115 µM), usual class: inhibitors; purified P. pyralis luciferase, luminescence, biochemical; AID 1347043; hit rate 2.5% among 76,000; note: % is set by controls: 0 for no effect and ±100 for the full control effect; nearly all actives have a fitted effect of over 65% in size
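Purified P. pyralis luciferase (10nM final) in 50mM Tris acetate pH 7.5, 10mM Mg acetate, 0.01% Tween-20, 0.05% BSA with 10uM D-luciferin and 10uM ATP. Compounds titrated qHTS. Luminescence imaged on CCD.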
3T3 cytotox: kills NIH 3T3 cells; AID 1345082; hit rate 4.3% among 94,000; NIH 3T3 viability, CellTiter-Glo ATP luminescence, 48-72 h; Potency, µM (highest dose often 96.7 µM), for the others: top-dose activity change, negative = cytotoxicity, hits mostly inhibitors; note: % is set by controls: 0 for no effect and ±100 for the full control effect; nearly all actives have a fitted effect of over 55% in size
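Cytotoxicity was measured by CellTiter-Glo ATP luminescence after 48 or 72 h compound exposure at 37 °C. Mouse NIH 3T3 fibroblasts were seeded at 400 cells/well and dosed by 23 nL pin transfer.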
hNpr1 antagonist: blocks ANP-stimulated signaling of human Npr1 receptor | HEK293 hNpr1 GloSensor cGMP, ANP-stimulated luminescence | Potency, µM (highest dose often 46.3 µM), for inactives: at the top dose activity change, negative = inhibition, usual class: inhibitors | hit rate 1.6% among 76,000; calls by dose curve; note: % is set by controls: 0 for no effect and ±100 for the full control effect; nearly all actives have a fitted effect of over 60% in size
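Compound pre-incubated 30 min at room temperature on GloSensor-loaded HEK293 cells stably carrying hNpr1 and the pGS-40F cGMP biosensor. Stimulation uses hNppA at 0.1 nM final; luminescence is taken at baseline and 20 min post-agonist.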
HEK cytotox: HEK 293 cell cytotoxicity; hit rate 6.6% among 94,000; Potency, µM (doses to about 115 µM), without a hit: at the top dose activity change, negative = cytotoxicity, usual class: inhibitors; HEK 293 viability, ATP luminescence (CellTiter-Glo), 48-72 h; note: % is set by controls: 0 for no effect and ±100 for the full control effect; nearly all actives have a fitted effect of over 60% in size
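ATP-coupled CellTiter-Glo luminescence served as viability read-out, recorded 10 min after reagent addition at room temperature. HEK 293 cells, 250 cells/well, had been incubated with pintool-transferred compound for 48 or 72 hr at 37 degree Celsius.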
FLuc SDR -ATP: stabilizes firefly luciferase without ATP | shares compounds with FLuc inh-1 | Purified FLuc-C-HiBiT, Nano-Glo HiBiT luminescence, no ATP | Potency, µM (highest dose often 32.7 µM), without a hit: at the highest dose activation (signal gain), most hits filed as activators | hit rate 7.8% among 1,300 | AID 1963318; note: nearly all actives have a fitted effect of over 55% in size
FLuc SDR ATP: firefly luciferase binding stabilization, ATP added; purified FLuc-C-HiBiT + ATP, HiBiT complementation luminescence; hit rate 8.7% among 1,300; Potency, µM (series often up to 32.7 µM), for inactives: at the top dose activation (gain of signal), actives largely listed as activators; shares compounds with FLuc inh-1;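 note: signal reports ligand binding via conformational change of the enzyme rather than luciferase catalysis; % of control where 0% means no effect; nearly all actives have a fitted effect of over 55% in size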
FLuc inh-2: inhibitors of firefly luciferase enzymatic activity; shares compounds with FLuc inh-1; purified FLuc-C-HiBiT enzyme, luciferin luminescence; Potency, µM (series often up to 32.7 µM), without a hit: top-dose activity change, negative = inhibition, actives largely listed as inhibitors; hit rate 42% among 1,300; note: % is set by controls: 0 for no effect and ±100 for the full control effect; nearly all actives have a fitted effect of over 70% in size
* = called active by the depositor; i = inactive; ? = inconclusive; · = no result shown; [ ] = another dose, or the depositor's remark. Only some compounds are listed: those with a hit (about 11% of all), similar ones and a draw of the others. Unless noted, calls come from the whole dose curve; as a rule, active = well fitted curve in the direction sought with a large enough effect; inconclusive = small, poorly fitted or top-dose-only effect, or another doubt; inactive = no such curve, though single readings can be large; an effect the other way counts as inactive or inconclusive. Potency is the fitted concentration of half-maximal effect.

SMILES	FLuc inh-1	3T3 cytotox	hNpr1 antagonist	HEK cytotox	FLuc SDR -ATP	FLuc SDR ATP	FLuc inh-2
CCOc1ccc(C(=O)Nc2cc(-c3nc4ccccc4s3)ccc2OC)cc1	·	·	·	·	17%	9%	-5%
Cn1ncc2c(N)nc(NC3CC(c4cc(=O)[nH]c(C5CC5)n4)C3)nc21 (centres undefined)	i	?	4%	0%	·	·	·
O=C(O)c1cccc(-c2noc(-c3ccc(F)cc3)n2)c1	·	·	·	·	5µM*	0.0056µM*	0.0044µM*
Cc1c(NC(=O)c2ccc(I)o2)cccc1-c1nc2ccccc2s1	·	·	·	·	27%	13%	7µM*
O=C1CCN(CC(O)C(F)(F)F)c2cc3c(cc2CN1Cc1ccco1)OCO3 (centres undefined)	·	?	·	-17%	·	·	·
Cc1ccc(-c2ncc(NC(=O)c3ccccc3F)cn2)cc1	0.56µM*	i	?	6%	26%	?	2µM*
O=C(c1ccc(C(F)(F)F)cc1)N1CCC2(CC1)CCN(CCc1ccccc1)c1ccccc1O2	i	?	-6%	?	·	·	·
O=C(NCCc1nc(-c2cccnc2)no1)c1coc2c1C(=O)CCC2	i	?	-6%	?	·	·	·
COc1ccc(CN2CCCn3nc(C)c(-c4ccnn4C(C)C)c32)cc1O	i	?	1%[70.6 µM]	-11%[172 µM]	·	·	·
Cc1cc(CNC(=O)C2(C(N)=O)CC2)c2[nH]c(-c3ccccc3)c(C)c2c1	13µM*	?	?	22µM*	26%	?	11µM*
CCOC(=O)C1CCCN(C(=O)C2CCc3nnc(C4CCN([S+](C)(=O)[O-])CC4)n32)C1 (centres undefined)	·	-15%	·	i	·	·	·
Cc1nc([C@H]2CCN(Cc3ccc(C)c(C)c3)C[C@H]2NC(=O)C2CCOCC2)n[nH]1	·	?	·	-3%	·	·	·
CN(C)C1CCN(c2ncnc3c2cnn3-c2ccccc2)CC1	·	·	·	·	13%	11%	-6%
CCOC(=O)C1CCN(C(=O)c2ccc3nnc(-c4ccoc4)n3c2)CC1	·	-21%	·	3%	·	·	·
Cc1ccc(C(=O)Nc2ccc(-c3nc4ccccc4s3)cc2C)cc1C	·	·	·	·	9%	9%	-5%
O=C(NCc1ccccc1Cl)C1CCc2nnc(C3CC3)n21 (centres undefined)	·	-10%	·	-23%	·	·	·
NC(=O)NCc1cn(C2CCN(Cc3cc4ccccc4s3)CC2)nn1	i	-25%	-12%	-21%	·	·	·
O=C1c2cnc(-c3ccccc3)nc2OCCN1Cc1ccccc1	11µM*	?	-11%[70.6 µM]	?	15%[49.3 µM]	10%[49.3 µM]	-20%[49.3 µM]
CCc1ccccc1NC(=O)Cn1cccc1-c1nc(-c2ccc(OC)c(F)c2)no1	i	-10%	2%	-6%	·	·	·
COc1cccc(C(=O)N2CCC3(CC2)N(c2ccccc2)C(=O)CS3=O)c1 (centres undefined)	·	-25%	·	-7%	·	·	·
c1ccc2sc(-c3cc4c(c(OC5CCOC5)c3)OCCN(Cc3cccn3-c3nccs3)C4)nc2c1 (centres undefined)	·	·	·	·	14%	11%	-3%
O=C(C1CCN(c2nccc(Nc3ccccc3Cl)n2)CC1)N1CCOCC1	·	-40%	·	?	·	·	·
COc1ccc(C(=O)N2CCC[C@H](n3c(=O)n(CC4CC4)c4cccnc43)C2)c(OC)c1	·	-42%	·	?	·	·	·
Cc1ccccc1CCNC(=O)c1ccc2c(c1)nc1n2CCOC1	·	·	·	·	12µM*	?	5µM*
CN1c2ncccc2CN(Cc2ccccc2O)CC[C@H]1CO	i	-10%[138 µM]	0%[70.6 µM]	1%[172 µM]	·	·	·
SMILES	FLuc inh-1	3T3 cytotox	hNpr1 antagonist	HEK cytotox	FLuc SDR -ATP	FLuc SDR ATP	FLuc inh-2
O=[S+]([O-])(NC1CCCN(Cc2ccc(-c3cncnc3)cc2)C1)c1ccccc1 (centres undefined)	·	-19%	·	?	·	·	·
COCCN1CCCCCC(O)c2cc(C(=O)NCCCN3CCCC3=O)ccc21 (centres undefined)	i	-5%	1%	-4%	·	·	·
CN(C)C(=O)c1cnn2ncccc12	?	-2%[174 µM]	14%[70.6 µM]	4%[230 µM]	·	·	·
CC1=C[C@@H](CN(C)CCO)[C@H](C(C)C)C[C@H]1Cc1nnc(-c2ccccc2)o1	i	?	-2%[70.6 µM]	?	·	·	·
Cc1ccc2nc(-c3ccc(NC(=O)c4ccccc4S(C)(=O)=O)cc3)sc2c1	·	·	·	·	13%	13%	?
Brc1ccccc1-c1nc(-c2ccccc2)no1	·	·	·	·	22%	?	3.5µM*
O=C([C@@H]1C[C@H](c2ccc(F)cc2)N(Cc2ccccc2Cl)C1)N1CCN(CCO)CC1	i	?	-16%	?	·	·	·
CCCNc1cc(N2CCC(CCC(=O)Nc3ccc4c(c3)OCCO4)CC2)ncn1	11µM*	-19%	?	-26%	28%	?	9.9µM*
COCC(=O)Nc1ccc([C@@H](O)[C@H]2COCC(=O)N2)cc1	i	i	-3%[70.6 µM]	i	·	·	·
c1ccc(-c2cc3c(cn2)NCCN(Cc2ccccn2)C3)cc1	i	-19%[138 µM]	1%[70.6 µM]	?	·	·	·
Fc1ccc(-c2cn3cc(Cc4ccccc4Cl)sc3n2)cc1	·	·	·	·	?	?	0.99µM*
O=C(Nc1ccccc1)O[C@@H]1CO[C@H]2[C@@H]1OC[C@@H]2NCc1ccccc1	i	?	0%[70.6 µM]	?	·	·	·
O=C(NC1CCCN(c2ccc3nnc(C4CC4)n3n2)C1)c1ccccc1 (centres undefined)	·	-20%	·	-12%	·	·	·
O=C(NC1CCCC1)N1c2ccccc2CC1c1noc(C2CCOCC2)n1 (centres undefined)	5µM*	-17%	-28%	?	23%	18%	?
O=C(NCc1cccc(F)c1)c1nc2c(o1)CCN(Cc1cccc(Cl)c1)CC2	i	?	?	?	·	·	·
CN(Cc1ccco1)C(=O)c1cccc2c1CCN2C(=O)Nc1ccccc1	1.3µM*	?	10µM*	?	?	0.28µM*	0.2µM*
COc1ccc(C(=O)N2CCC3(CC2)OC(=O)N(Cc2ccccc2F)C3(C)c2ccccc2)cn1 (centres undefined)	i	?	-4%	?	·	·	·
Cc1cn2nc(C(=O)Nc3ccc(C(=O)N4CCCC4)cc3)cc2c(=O)[nH]1	7.9µM*	?	5%	?	?	?	9.9µM*
CN(C)CCNC(=O)c1nc(-c2cccc(N3CCOCC3)c2)cc2c1ccn2C	i	?	3%[70.6 µM]	?	·	·	·
CCCCn1c(=O)c(C(=O)N2CCN(C(=O)C3CC3)CC2)nc2cccnc21	·	-21%	·	-6%	·	·	·
